Columns and labels:
Assay in all cases: DAPPL (digital affinity profiling via proximity ligation, sequencing); 10 mM Tris-HCl pH 7.5, 50 mM NaCl, 1 mM DTT, 4% glycerol, room temperature, 30 min; GST-TFs on glutathione beads, 16-mer random dsDNA library, 0.1% formaldehyde crosslink after washing; high values mean tight binding
FEV = target: T1, FEV (Homo sapiens, UniProt Q99581 1-238); settings: protein: recombinant; tags: N-terminal GST; dsDNA, one strand shown
T1 sequence: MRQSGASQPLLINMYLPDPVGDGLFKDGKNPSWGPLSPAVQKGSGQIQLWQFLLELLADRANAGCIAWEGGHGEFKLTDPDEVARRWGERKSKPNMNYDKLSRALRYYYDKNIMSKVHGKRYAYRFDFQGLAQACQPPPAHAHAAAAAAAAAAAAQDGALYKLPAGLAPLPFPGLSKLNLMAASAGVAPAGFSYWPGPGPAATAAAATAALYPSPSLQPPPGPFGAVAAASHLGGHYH
Outline: (§1)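 Binding signal is each hexamer's read frequency for a factor divided by its frequency in the tag-only sample. The factors were GST-fused human transcription factors from yeast, captured on glutathione beads, DNA-barcoded and pooled with that sample. Pools were incubated with 200 nmole of a random double-stranded 16-mer DNA library in Tris/NaCl/DTT/glycerol buffer at room temperature for 30 min, then washed, crosslinked with 0.1% formaldehyde, proximity-ligated with BsaI/T4 ligase (1 h, 37 °C), PCR-amplified and sequenced on an Illumina NextSeq500.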

ETV5 = ETV5 (Homo sapiens, UniProt P41161 1-510); settings: protein: recombinant; tags: N-terminal GST; dsDNA, one strand shown
ETV5, sequence (P41161 whole entry): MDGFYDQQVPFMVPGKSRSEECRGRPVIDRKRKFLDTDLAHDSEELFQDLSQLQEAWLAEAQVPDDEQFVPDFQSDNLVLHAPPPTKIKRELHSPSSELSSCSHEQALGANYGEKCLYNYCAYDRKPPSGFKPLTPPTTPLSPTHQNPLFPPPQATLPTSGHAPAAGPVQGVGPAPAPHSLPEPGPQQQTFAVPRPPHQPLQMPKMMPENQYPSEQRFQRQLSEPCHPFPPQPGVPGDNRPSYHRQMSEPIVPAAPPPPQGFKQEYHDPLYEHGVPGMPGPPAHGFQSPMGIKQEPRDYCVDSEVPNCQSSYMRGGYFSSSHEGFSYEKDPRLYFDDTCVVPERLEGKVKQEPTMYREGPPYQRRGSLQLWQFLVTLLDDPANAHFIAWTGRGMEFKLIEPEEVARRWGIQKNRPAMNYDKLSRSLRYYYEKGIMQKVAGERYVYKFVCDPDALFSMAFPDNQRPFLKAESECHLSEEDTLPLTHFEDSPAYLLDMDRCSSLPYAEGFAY
Outline: as §1

HSF1 = HSF1 (Homo sapiens, UniProt Q00613 1-529); settings: protein: recombinant; tags: N-terminal GST; chain copies: 3; dsDNA, one strand shown
HSF1, sequence (Q00613 whole entry): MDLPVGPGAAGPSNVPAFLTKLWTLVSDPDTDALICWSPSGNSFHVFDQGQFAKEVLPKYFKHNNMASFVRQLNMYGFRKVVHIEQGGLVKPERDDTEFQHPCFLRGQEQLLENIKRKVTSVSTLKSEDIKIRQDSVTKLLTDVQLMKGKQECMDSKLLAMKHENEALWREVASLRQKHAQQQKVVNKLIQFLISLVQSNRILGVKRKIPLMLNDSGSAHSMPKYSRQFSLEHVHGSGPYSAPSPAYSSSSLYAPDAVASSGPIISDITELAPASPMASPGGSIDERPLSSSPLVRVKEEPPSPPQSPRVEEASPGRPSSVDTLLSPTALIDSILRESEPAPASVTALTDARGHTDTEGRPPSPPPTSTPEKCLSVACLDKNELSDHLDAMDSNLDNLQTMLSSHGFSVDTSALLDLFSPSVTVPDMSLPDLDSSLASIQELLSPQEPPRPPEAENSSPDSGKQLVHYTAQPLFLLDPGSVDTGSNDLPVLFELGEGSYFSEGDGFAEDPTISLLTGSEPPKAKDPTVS
Outline: as §1

SPIC = target: T2, SPIC (Homo sapiens, UniProt Q8N5J4 1-248); settings: protein: recombinant; tags: N-terminal GST; dsDNA, one strand shown
T2 sequence: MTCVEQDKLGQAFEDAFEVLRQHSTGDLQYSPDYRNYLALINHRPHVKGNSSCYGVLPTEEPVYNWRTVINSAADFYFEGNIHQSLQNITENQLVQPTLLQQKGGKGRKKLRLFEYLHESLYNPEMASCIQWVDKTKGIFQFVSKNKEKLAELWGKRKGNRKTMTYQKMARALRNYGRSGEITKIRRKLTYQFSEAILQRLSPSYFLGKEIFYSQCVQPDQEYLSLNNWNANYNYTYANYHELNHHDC
Outline: as §1

ELF4 = ELF4 (Homo sapiens, UniProt Q99607 1-663); settings: protein: recombinant; tags: N-terminal GST; dsDNA, one strand shown
ELF4, sequence (Q99607 whole entry): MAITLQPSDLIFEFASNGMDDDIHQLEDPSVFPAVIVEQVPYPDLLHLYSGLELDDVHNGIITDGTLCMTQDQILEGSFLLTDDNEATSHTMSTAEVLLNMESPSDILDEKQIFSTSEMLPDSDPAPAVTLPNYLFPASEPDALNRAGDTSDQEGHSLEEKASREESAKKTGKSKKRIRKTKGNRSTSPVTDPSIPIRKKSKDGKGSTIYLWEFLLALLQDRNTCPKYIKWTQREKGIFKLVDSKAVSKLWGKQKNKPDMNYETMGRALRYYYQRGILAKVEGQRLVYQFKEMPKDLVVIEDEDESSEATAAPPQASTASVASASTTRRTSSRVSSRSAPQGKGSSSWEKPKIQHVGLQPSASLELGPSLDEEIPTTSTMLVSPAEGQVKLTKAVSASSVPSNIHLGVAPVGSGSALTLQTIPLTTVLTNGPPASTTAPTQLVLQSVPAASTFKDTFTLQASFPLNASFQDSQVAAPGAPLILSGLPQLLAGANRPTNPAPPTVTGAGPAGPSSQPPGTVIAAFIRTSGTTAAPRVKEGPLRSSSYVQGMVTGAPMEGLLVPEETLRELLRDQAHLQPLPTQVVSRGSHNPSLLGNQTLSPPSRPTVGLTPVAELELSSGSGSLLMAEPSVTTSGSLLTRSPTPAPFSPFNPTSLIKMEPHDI
Outline: as §1

ELK4 = target: T3, ELK4 (Homo sapiens, UniProt P28324-2 1-405); settings: protein: recombinant; tags: N-terminal GST; dsDNA, one strand shown
T3 sequence: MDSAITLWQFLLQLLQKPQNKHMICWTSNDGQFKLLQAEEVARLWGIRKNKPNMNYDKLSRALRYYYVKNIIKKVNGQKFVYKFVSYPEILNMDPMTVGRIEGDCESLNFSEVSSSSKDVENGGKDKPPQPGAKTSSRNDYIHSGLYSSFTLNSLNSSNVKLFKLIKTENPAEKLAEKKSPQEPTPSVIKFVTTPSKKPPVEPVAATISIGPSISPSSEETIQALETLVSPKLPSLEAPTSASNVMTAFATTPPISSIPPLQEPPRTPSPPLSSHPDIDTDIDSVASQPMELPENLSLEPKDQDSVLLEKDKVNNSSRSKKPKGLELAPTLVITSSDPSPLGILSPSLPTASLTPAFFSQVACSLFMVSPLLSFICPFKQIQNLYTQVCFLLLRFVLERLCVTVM
Outline: as §1

ETV2 = target: T4, ETV2 (Homo sapiens, UniProt O00321 1-342); settings: protein: recombinant; tags: N-terminal GST; dsDNA, one strand shown
T4 sequence: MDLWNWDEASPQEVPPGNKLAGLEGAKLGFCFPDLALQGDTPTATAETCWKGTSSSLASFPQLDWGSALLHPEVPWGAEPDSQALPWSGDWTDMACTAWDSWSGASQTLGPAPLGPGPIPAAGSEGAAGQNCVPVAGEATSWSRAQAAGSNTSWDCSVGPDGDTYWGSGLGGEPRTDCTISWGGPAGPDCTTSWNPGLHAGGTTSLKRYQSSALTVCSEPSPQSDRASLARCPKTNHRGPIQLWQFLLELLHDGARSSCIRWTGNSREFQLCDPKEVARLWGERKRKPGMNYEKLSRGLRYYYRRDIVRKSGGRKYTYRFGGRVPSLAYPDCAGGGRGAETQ
Outline: as §1

ELF3 = target: T5, ELF3 (Homo sapiens, UniProt P78545 1-371); settings: protein: recombinant; tags: N-terminal GST; dsDNA, one strand shown
T5 sequence: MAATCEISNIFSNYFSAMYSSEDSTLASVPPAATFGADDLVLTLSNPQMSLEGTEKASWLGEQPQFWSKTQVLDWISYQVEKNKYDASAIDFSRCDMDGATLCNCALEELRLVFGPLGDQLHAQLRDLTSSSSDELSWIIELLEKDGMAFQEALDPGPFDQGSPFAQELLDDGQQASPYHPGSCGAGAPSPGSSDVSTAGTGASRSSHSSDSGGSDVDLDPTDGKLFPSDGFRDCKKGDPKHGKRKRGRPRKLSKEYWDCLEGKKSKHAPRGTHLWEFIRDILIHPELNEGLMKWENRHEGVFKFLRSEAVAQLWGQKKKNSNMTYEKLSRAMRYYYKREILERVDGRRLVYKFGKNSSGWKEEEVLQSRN
Outline: as §1

CRX = CRX (Homo sapiens, UniProt O43186 1-299); settings: protein: recombinant; tags: N-terminal GST; dsDNA, one strand shown
CRX, sequence (O43186 whole entry): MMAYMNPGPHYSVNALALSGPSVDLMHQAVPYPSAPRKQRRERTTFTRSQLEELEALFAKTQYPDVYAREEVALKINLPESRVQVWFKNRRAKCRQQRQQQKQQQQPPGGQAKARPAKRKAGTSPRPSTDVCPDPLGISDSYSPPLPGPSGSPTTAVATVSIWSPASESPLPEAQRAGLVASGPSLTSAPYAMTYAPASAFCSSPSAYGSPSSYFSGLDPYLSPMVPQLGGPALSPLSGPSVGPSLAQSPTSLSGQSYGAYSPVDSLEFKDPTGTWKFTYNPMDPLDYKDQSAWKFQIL
Outline: as §1

ETV1 = ETV1 (Homo sapiens, UniProt P50549 1-477); settings: protein: recombinant; tags: N-terminal GST; dsDNA, one strand shown
ETV1, sequence (P50549 whole entry): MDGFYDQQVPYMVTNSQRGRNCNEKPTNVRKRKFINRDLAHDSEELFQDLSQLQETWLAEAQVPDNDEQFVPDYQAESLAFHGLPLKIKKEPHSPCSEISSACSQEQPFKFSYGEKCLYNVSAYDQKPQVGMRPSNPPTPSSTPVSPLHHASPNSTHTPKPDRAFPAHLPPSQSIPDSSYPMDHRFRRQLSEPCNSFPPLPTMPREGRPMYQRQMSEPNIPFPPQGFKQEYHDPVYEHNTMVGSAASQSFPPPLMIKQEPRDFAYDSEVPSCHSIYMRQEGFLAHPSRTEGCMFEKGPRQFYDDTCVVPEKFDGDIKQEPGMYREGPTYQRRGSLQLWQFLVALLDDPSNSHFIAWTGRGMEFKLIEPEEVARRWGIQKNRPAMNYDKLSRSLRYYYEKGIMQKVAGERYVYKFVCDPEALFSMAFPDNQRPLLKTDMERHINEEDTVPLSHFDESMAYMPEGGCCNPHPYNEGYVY
Outline: as §1

ERF = target: T6, ERF (Homo sapiens, UniProt P50548 1-548); settings: protein: recombinant; tags: N-terminal GST; dsDNA, one strand shown
T6 sequence: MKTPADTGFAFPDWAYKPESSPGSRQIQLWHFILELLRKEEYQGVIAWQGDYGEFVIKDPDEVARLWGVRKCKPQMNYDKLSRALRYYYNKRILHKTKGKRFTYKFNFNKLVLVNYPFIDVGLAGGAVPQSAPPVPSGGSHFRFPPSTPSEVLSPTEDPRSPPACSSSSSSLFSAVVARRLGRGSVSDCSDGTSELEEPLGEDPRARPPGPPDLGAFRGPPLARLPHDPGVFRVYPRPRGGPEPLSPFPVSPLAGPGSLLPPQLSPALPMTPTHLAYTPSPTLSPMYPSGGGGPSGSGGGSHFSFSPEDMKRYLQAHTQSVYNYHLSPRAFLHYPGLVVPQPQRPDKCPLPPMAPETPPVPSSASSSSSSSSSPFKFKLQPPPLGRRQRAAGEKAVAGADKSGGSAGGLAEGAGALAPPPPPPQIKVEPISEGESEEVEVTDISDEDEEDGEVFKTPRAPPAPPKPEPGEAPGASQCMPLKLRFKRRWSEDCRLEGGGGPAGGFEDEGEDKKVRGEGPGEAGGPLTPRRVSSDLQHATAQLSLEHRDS
Outline: as §1

ETV3L = target: T7, ETV3L (Homo sapiens, UniProt Q6ZN32 1-361); settings: protein: recombinant; tags: N-terminal GST; dsDNA, one strand shown
T7 sequence: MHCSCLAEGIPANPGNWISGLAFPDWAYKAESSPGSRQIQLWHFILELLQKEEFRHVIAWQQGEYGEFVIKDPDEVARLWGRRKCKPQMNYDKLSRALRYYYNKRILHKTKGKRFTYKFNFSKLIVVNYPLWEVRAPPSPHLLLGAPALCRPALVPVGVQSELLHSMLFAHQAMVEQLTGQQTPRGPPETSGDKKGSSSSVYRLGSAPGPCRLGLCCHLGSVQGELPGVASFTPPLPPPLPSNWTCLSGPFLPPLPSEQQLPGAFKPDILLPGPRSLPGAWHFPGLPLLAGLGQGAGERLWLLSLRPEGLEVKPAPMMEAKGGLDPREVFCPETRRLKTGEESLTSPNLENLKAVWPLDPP
Outline: as §1

ETS2 = target: T8, ETS2 (Homo sapiens, UniProt P15036 1-469); settings: protein: recombinant; tags: N-terminal GST; dsDNA, one strand shown
T8 sequence: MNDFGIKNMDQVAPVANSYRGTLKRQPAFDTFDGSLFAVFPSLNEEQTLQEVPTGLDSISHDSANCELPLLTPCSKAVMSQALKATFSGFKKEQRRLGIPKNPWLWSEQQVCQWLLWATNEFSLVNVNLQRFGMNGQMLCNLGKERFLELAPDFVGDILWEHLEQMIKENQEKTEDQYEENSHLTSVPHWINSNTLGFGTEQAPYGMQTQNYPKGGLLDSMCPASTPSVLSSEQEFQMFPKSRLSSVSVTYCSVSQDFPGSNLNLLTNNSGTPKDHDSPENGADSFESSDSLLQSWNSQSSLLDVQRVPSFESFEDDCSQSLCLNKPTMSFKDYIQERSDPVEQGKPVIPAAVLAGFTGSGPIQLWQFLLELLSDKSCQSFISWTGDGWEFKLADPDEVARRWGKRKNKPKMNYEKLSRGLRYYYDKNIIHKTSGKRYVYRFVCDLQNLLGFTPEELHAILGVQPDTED
Outline: as §1

SPDEF = target: T9, SPDEF (Homo sapiens, UniProt O95238 1-335); settings: protein: recombinant; tags: N-terminal GST; dsDNA, one strand shown
T9 sequence: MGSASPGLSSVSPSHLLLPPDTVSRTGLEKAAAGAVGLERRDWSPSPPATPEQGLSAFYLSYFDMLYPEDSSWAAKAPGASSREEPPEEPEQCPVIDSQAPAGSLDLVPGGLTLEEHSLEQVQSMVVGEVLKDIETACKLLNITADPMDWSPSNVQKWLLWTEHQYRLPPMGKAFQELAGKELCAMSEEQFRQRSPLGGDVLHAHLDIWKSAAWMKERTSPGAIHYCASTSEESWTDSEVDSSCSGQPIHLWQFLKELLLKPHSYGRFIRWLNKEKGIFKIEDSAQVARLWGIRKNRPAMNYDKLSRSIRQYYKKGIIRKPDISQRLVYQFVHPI
Outline: as §1

ETV7 = target: T10, ETV7 (Homo sapiens, UniProt Q9Y603 1-341); settings: protein: recombinant; tags: N-terminal GST; dsDNA, one strand shown
T10 sequence: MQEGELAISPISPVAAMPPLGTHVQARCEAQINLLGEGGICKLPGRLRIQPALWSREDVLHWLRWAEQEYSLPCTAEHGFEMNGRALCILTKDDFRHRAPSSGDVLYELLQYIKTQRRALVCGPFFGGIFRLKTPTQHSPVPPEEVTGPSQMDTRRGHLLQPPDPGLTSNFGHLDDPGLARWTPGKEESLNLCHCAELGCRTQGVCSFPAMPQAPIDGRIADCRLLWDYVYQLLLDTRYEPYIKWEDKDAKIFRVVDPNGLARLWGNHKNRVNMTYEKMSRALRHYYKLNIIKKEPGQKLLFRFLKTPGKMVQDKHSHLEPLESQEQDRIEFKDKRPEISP
Outline: as §1

ELF5 = target: T11, ELF5 (Homo sapiens, UniProt Q9UKW6-2 1-255); settings: protein: recombinant; tags: N-terminal GST; dsDNA, one strand shown
T11 sequence: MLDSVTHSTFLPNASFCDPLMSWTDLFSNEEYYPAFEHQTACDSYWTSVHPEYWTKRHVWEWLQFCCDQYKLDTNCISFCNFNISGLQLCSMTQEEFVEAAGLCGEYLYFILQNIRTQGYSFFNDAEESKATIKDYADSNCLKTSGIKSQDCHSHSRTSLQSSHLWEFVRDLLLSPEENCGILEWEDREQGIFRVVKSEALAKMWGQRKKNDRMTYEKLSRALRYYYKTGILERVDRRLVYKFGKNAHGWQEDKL
Outline: as §1

ETV3 = target: T12, ETV3 (Homo sapiens, UniProt P41162-2 1-143); settings: protein: recombinant; tags: N-terminal GST; dsDNA, one strand shown
T12 sequence: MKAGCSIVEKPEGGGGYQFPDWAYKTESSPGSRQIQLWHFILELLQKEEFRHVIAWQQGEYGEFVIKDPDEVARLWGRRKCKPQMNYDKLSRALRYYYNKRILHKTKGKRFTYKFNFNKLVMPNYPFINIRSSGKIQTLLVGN
Outline: as §1

ETV6 = ETV6 (Homo sapiens, UniProt P41212 1-452); settings: protein: recombinant; tags: N-terminal GST; dsDNA, one strand shown
ETV6, sequence (P41212 whole entry): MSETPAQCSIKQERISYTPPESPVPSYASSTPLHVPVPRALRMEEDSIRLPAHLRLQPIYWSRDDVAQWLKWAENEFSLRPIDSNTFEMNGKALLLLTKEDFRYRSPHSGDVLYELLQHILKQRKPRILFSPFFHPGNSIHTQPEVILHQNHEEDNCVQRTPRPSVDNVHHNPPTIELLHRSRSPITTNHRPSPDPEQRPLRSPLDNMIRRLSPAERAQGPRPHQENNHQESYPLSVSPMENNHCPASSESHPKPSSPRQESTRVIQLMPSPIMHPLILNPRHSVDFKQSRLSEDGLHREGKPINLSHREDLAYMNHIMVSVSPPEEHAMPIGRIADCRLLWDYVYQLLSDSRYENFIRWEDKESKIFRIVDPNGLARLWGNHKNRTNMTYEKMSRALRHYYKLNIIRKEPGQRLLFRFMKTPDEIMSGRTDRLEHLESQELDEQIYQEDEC
Outline: as §1

Sequence	binding signal (FEV)	binding signal (ETV5)	binding signal (HSF1)	binding signal (SPIC)	binding signal (ELF4)	binding signal (ELK4)	binding signal (ETV2)	binding signal (ELF3)	binding signal (CRX)	binding signal (ETV1)	binding signal (ERF)	binding signal (ETV3L)	binding signal (ETS2)	binding signal (SPDEF)	binding signal (ETV7)	binding signal (ELF5)	binding signal (ETV3)	binding signal (ETV6)
AATTAT	1.25 fold enrichment (6-mer frequency, TF over GST control)	1.29 fold enrichment (6-mer frequency, TF over GST control)	1.55 fold enrichment (6-mer frequency, TF over GST control)	1.33 fold enrichment (6-mer frequency, TF over GST control)	1.16 fold enrichment (6-mer frequency, TF over GST control)	1.12 fold enrichment (6-mer frequency, TF over GST control)	1.28 fold enrichment (6-mer frequency, TF over GST control)	1.27 fold enrichment (6-mer frequency, TF over GST control)	2.05 fold enrichment (6-mer frequency, TF over GST control)	1.26 fold enrichment (6-mer frequency, TF over GST control)	1.15 fold enrichment (6-mer frequency, TF over GST control)	1.26 fold enrichment (6-mer frequency, TF over GST control)	1.27 fold enrichment (6-mer frequency, TF over GST control)	1.24 fold enrichment (6-mer frequency, TF over GST control)	1.23 fold enrichment (6-mer frequency, TF over GST control)	1.24 fold enrichment (6-mer frequency, TF over GST control)	1.28 fold enrichment (6-mer frequency, TF over GST control)	1.2 fold enrichment (6-mer frequency, TF over GST control)
CCTTTC	1.71 fold enrichment (6-mer frequency, TF over GST control)	1.51 fold enrichment (6-mer frequency, TF over GST control)	1.43 fold enrichment (6-mer frequency, TF over GST control)	1.65 fold enrichment (6-mer frequency, TF over GST control)	1.68 fold enrichment (6-mer frequency, TF over GST control)	1.64 fold enrichment (6-mer frequency, TF over GST control)	1.56 fold enrichment (6-mer frequency, TF over GST control)	1.42 fold enrichment (6-mer frequency, TF over GST control)	1.27 fold enrichment (6-mer frequency, TF over GST control)	1.5 fold enrichment (6-mer frequency, TF over GST control)	1.62 fold enrichment (6-mer frequency, TF over GST control)	1.54 fold enrichment (6-mer frequency, TF over GST control)	1.59 fold enrichment (6-mer frequency, TF over GST control)	1.5 fold enrichment (6-mer frequency, TF over GST control)	1.39 fold enrichment (6-mer frequency, TF over GST control)	1.75 fold enrichment (6-mer frequency, TF over GST control)	1.62 fold enrichment (6-mer frequency, TF over GST control)	1.62 fold enrichment (6-mer frequency, TF over GST control)

Source: publication PMC7862700, “An all-to-all approach to the identification of sequence-specific readers for epigenetic DNA modifications on cytosine”
